Laboratory results as given in PubChem BioAssay (NCI).
Compounds without any hit were thinned out: in the full panel of roughly 79,000, 15% have a hit. Unmarked numbers belong to inactive results. Activity calls are given as the source filed them. Rule as the data show it: active = growth inhibition above about 70%; inactive = the rest.

How the values were obtained:
[1] = NCI Yeast Anticancer Drug Screen. Data for the rad50 strain (AID 155);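 also: 0% = growth of vehicle-only cultures of the same strain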; conditions: S. cerevisiae rad50 strain growth inhibition; at 50.0 µM; hits give high values
Outline: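 Growth of the mutant yeast was measured after compound exposure and referenced to vehicle-treated cultures.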

[2] = NCI Yeast Anticancer Drug Screen. Data for the mec2-1 strain (AID 157); conditions: S. cerevisiae mec2-1 strain, at 50.0 µM, hits give high values
Outline: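 Growth inhibition is read against vehicle-treated controls after compound exposure of the mec2-1 yeast strain, which is defective in DNA damage repair or cell cycle control.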

[3] = NCI Yeast Anticancer Drug Screen. Data for the sgs1 mgt1 strain (AID 161);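 also: 0% = growth of cultures given vehicle only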; conditions: S. cerevisiae sgs1 mgt1 strain, at 50.0 µM, hits give high values
Outline: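 Compounds are added to genetically altered yeast, and growth is compared with cultures given vehicle alone to give percent inhibition.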

[4] = NCI Yeast Anticancer Drug Screen. Data for the cln2 rad14 strain (AID 165);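 also: 0% = growth equal to vehicle treated cultures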; conditions: S. cerevisiae cln2 rad14 strain, at 50.0 µM, hits give high values
Outline: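 Growth inhibition, relative to vehicle-treated controls, is the read-out. The test organism is a yeast strain with defined genetic alterations, cln2 rad14.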

[5] = NCI Yeast Anticancer Drug Screen. Data for the bub3 strain (AID 167); conditions: S. cerevisiae bub3 mutant strain, at 50.0 µM, hits give high values
Outline: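 Whole-cell yeast assay. The mutant strain was incubated with compounds, and growth inhibition was determined by comparison with vehicle-treated cells.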

[6] = NCI Yeast Anticancer Drug Screen. Data for the mlh1 rad18 strain (AID 175); conditions: S. cerevisiae mlh1 rad18 strain growth inhibition; at 50.0 µM; hits give high values
Outline: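 Cells of a genetically altered yeast strain, deficient in DNA damage repair, were treated with compound. Their growth was then compared with that of vehicle-treated cultures to give inhibition.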

| Compound | growth inhibition [1] | growth inhibition [2] | growth inhibition [3] | growth inhibition [4] | growth inhibition [5] | growth inhibition [6] |
| --- | --- | --- | --- | --- | --- | --- |
| [Cl][Ni][Cl].[NH-]CCN1CC1.[NH-]CCN1CC1 | -9.75% | 19.4% | 19.4% | -26.4% | -4.55% | -5.75% |
| CNc1ccccc1C(=O)O | -19.8% | -7.3% | 10.5% | -9.75% | -12.2% | 3.15% |
| O=[C-]/C=C/c1ccccc1.[C-]#[O+].[C-]#[O+].[Fe+2].[c-]1ccccc1 | 21.8% | 2.5% | 5.95% | -3% | -7.1% | 7.15% |
| O=C(O)CCCc1ccc(N(CCCl)OCCCl)cc1 | -21.1% | -3.3% | 16.7% | 10.2% | 13.3% | -0.25% |
| CCOP(=O)(O)CP(=O)(O)OCC.CCOP(=O)(O)CP(=O)(O)OCC.[Cr] | -61.8% | -11.4% | -32.2% | -40.5% | 2.7% | -27.2% |
| CC(=O)OC[C@]12CCC(C)=C[C@H]1O[C@@H]1[C@H](O)[C@@H](OC(C)=O)[C@@]2(C)[C@@]12CO2 | -9.2% | -26.6% | 14.9% | -3.45% | -1.3% | -6.7% |
| CN1C(=O)c2ccccc2NC(=O)C12OC2c1ccccc1 (stereo not given) | -0.1% | 18% | 11.3% | 10.2% | 18.2% | 8.15% |
| CC(=O)Nc1cc(Cl)c([N+](=O)[O-])cc1C | -14.9% | -4.15% | -12.4% | -79.1% | 0.75% | 11.6% |
| O=C(O)C(Br)CBr (stereo not given) | 4.7% | 17.6% | 27.2% | -13.2% | -1.55% | 34.5% |
| CC1(C)N=C(N)N=C(N)N1c1ccc(CCCCCCc2ccc(S(=O)(=O)F)cc2)cc1 | 99.5% (active) | 99% (active) | 99.5% (active) | 99% (active) | 99% (active) | 99.4% (active) |
| C1CCNCC1.COc1ccccc1C(=O)[CH-]C(=O)C(F)(F)F.COc1ccccc1C(=O)[CH-]C(=O)C(F)(F)F.COc1ccccc1C(=O)[CH-]C(=O)C(F)(F)F.COc1ccccc1C(=O)[CH-]C(=O)C(F)(F)F.[Eu+3] | 56.3% | 48.5% | 48.9% | 34.1% | 29.8% | 64.5% |
| [I][Hg][CH]1CCC2CCCC1O2 (stereo not given) | 99.7% (active) | 99.6% (active) | 99.8% (active) | 99% (active) | 98.8% (active) | 99.7% (active) |
| O=C1c2ccccc2C(=O)c2ccccc21 | 37% | 5.25% | 1.95% | -29.4% | 25.5% | 47.5% |
| O=C(N/N=C/c1ccc(N(CCCl)CCCl)cc1)c1ccc(N(CCCl)CCCl)cc1 | 30.6% | 4.65% | 26.6% | 37.8% | 4.55% | 7.9% |
| C=C(CC(=O)O)C(=O)O | -2.25% | 2.8% | -3.85% | 6.2% | 6.05% | 4.9% |
| [CH3][Sn]1([CH3])[O]CC(COc2cc(Cl)c(Cl)cc2Cl)[O]1 (stereo not given) | -22.4% | 6.65% | 2.95% | 5.35% | -10.1% | 4.5% |
| CC(CN1NC12CCCC2)N1NC12CCCC2 (stereo not given) | 0.95% | -1.85% | 29.2% | 24.4% | 15.6% | -35.5% |
| O=C1OC(c2ccccc2)(c2ccccc2)C(=O)OC1(c1ccccc1)c1ccccc1 | 16.7% | -14% | 7.7% | 0.4% | 10.4% | 19.2% |
| [C-]#[O+].[C-]#[O+].[C-]#[O+].[C-]#[O+].[Cr].c1ccc([PH+](CC[PH+](c2ccccc2)c2ccccc2)c2ccccc2)cc1 | 11.7% | 4.85% | -0.9% | 15.2% | 0.35% | 20.4% |
| O=C1C=CC(=O)N1c1ccccc1Cl (tested in a mixture with another compound) | 20.2% | 4.15% | 20.5% | 4.2% | 21.2% | 6.7% |

| Compound | growth inhibition [1] | growth inhibition [2] | growth inhibition [3] | growth inhibition [4] | growth inhibition [5] | growth inhibition [6] |
| --- | --- | --- | --- | --- | --- | --- |
| Cn1c2c(c3ccccc31)CCN1OCC=C[C@@H](C(=O)O)[C@@H]21 | -8.3% | 3.15% | -6.3% | 5.55% | 42.3% | -8.85% |
| C1C[N-]CC[N-]1.C1C[N-]CC[N-]1.N#CS.[Ni+2] | 5.1% | 5.65% | 1.4% | -11.9% | 7.6% | -5.4% |
| Cc1ccc(C(=O)CN)cc1 | 10.4% | 0.05% | -1.35% | 4% | 3.45% | -9.5% |
| O=C(CC(=O)C(F)(F)F)c1cccs1.O=C(CC(=O)C(F)(F)F)c1cccs1.O=C(CC(=O)C(F)(F)F)c1cccs1.[Gd] | 29.8% | 26.2% | 26.9% | -3.25% | 44% | 15.9% |
| CC(=O)C(C)(C)C | 0% | -1.45% | 5.15% | 3% | 3.5% | 24.1% |
| Nc1ccc(Cl)cc1.Nc1ccc(Cl)cc1.Nc1ccc(Cl)cc1.O=C([O-])C(=O)[O-].O=C([O-])C(=O)[O-].[H+].[Ru+5] | 18.4% | 20.7% | 13.3% | 27.5% | 26.6% | 34.5% |
| CC(C)c1cc(C(C)C)c(S(=O)(=O)N=[N+]=[N-])c(C(C)C)c1 | 12.6% | -0.8% | -31.4% | -8.3% | -16.9% | -7.95% |
| O=C1NC(=O)C2(CCOCC2)C(=O)N1 | -5.15% | 3.3% | -19.1% | -18.4% | -17.5% | 0.15% |
| CC12CCC3C(CCC4CC(Cl)CCC43C)C1CCC2=O (stereo not given) | 9.95% | 8.5% | 6.25% | -59.4% | -6.1% | -5.05% |
| Nc1ncn[nH]1 | -5.05% | 11.7% | -7.75% | 7.9% | 18.6% | -3.25% |
| OC12CCC[N+]1(Cc1ccccc1)CCC2 (stereo not given) | 9.25% | -9.75% | -7.9% | 2.85% | -0.55% | -18.1% |
| CCCCCCCC(=O)[O-].N.N.N.N.N.[Co+3].[O-][Cl+3]([O-])([O-])[O-] | -16.1% | 20.2% | -46.8% | 9.1% | -10.7% | -13.3% |
| O=C(N/N=C/c1cc(Cl)cc(Cl)c1[O-])c1ccccc1O.O=C(N/N=C/c1cc(Cl)cc(Cl)c1[O-])c1ccccc1O.[Cu+2] | -6.05% | -16.2% | -17.8% | -38.2% | -12.7% | 12.3% |
| Cc1ccc(N=C(C(c2ccccc2)c2ccccc2)N(CCCl)CCCl)cc1 | 24.2% | 3.45% | 19.9% | 13.3% | 18.1% | 24.1% |
| CC(=O)OC1CCC2(CO)C(CCC3C4CCC(=O)C4(C)CCC32)C1 (stereo not given) | 14.1% | -4.25% | 0.3% | 11.9% | 5.3% | 21.8% |
| CCCCC(=O)c1cc(OC)cc(OC)c1 | 8.35% | -12.3% | -34.1% | -54% | 22.4% | -10.7% |
| O=NN1CCCCCCC1C(=O)O (stereo not given) | 1.3% | 6.55% | -14.7% | -22.8% | 9.15% | 19.5% |
| CCCCN1C(=O)CC(=O)N(c2ccccc2)C1=O | -8.55% | -28% | -3.8% | 14.3% | -14.4% | -4.35% |
| O=C(O)CP(=S)(S)c1ccccc1 (stereo not given) | -28.5% | -32.9% | -26.4% | 2.4% | -27.8% | -39.5% |
| S=P(Oc1cc(Cl)c(Cl)cc1Cl)(N1CCOCC1)N1CCOCC1 | 37.1% | 8.85% | 42% | 35% | 12.3% | 19.9% |
